In PubChem BioAssay (NCI):
Compounds without any hit were thinned out: in the full panel of roughly 83,000, 20% have a hit.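 The test compound was applied at a single concentration to cells in 96-well plates for 48 hours, and percent growth was recorded.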 The source made the active and inactive calls. How the source made its calls: active means growth percent below 10; inactive means the rest.

Tested on: SK-MEL-28 melanoma
Assay: NCI-60 one-dose screen, 48 h (100 = growth as untreated, 0 = no growth, -100 = all killed)
Conditions: 10 µM unless noted

SMILES | growth
COc1ccc(-c2nc(N=Nc3c(O)[nH]c4ccccc34)nc(N3CCOCC3)c2C#N)cc1 | 72.2% (inactive)
COc1cc2nc(-c3ccc(C(F)(F)F)cc3)cc(OCCN3CCCC3)c2cc1OC | 78.6% (inactive)
NC(=S)N/N=C(/c1ccccc1)c1ccccc1N | 109% (inactive)
C=C(C)[C@@H]1CC[C@]2(C=O)CC[C@]3(C)[C@H](CC[C@@H]4[C@@]5(C)CCCNC(C)(C)[C@@H]5CC[C@]43C)[C@@H]12 | 96.7% (inactive)
CCCNC(=O)Oc1ccc(/C(=C(\C)c2ccccc2)c2ccc(OCCN3CCCCC3)cc2)cc1 | 70.5% (inactive)
CCOC(=O)Oc1c(OC)cc(C(=O)O[C@@H]2C[C@@H]3CN4CCc5c([nH]c6cc(OC)ccc56)[C@H]4C[C@@H]3[C@H](C(=O)OC)[C@H]2OC)cc1OC | 83.2% (inactive)
COc1ccc(OC)c(/C=C/[C@H]2O[C@@H](C)[C@H](O)[C@@H]2O)c1 | 102% (inactive)
CCC(=O)c1ccc(O)c(OC)c1 | 97.8% (inactive)
Clc1cc(Cl)cc(N2N=C(c3cccc(Nc4ccncc4)c3)CC2c2ccccc2)c1 (stereo not drawn) | 11% (inactive)
Fc1cc(C2=NNC(c3ccc[nH]3)C2)ccc1-n1ccc(C(F)(F)F)n1 (stereo not drawn) | 104% (inactive)
Clc1nc(Nc2ccccc2)nc(Nc2ccccc2)n1 | 112% (inactive)
Cn1c(=O)c2[nH]c(CCCc3nc4c([nH]3)c(=O)n(C)c(=O)n4C)nc2n(C)c1=O | 131% (inactive)
C=C1C(=O)O[C@H]2[C@H]1CC/C(COC(=O)NCCc1c[nH]c3ccc(Cl)cc13)=C\CC[C@@]1(C)O[C@@H]21 | -71.9% (active)
Cc1[nH]c(C(=O)Nc2ccccc2OCc2cccc(C(=O)NCCN)c2)c(Cl)c1Cl | 84.3% (inactive)
COc1cc2oc(-c3cccc(C(=O)Nc4ccc(Cl)cc4)c3)cc(=O)c2c(OC)c1OC | -9.19% (active)
O=C(Nc1nc2ccc(S(=O)(=O)Nc3ccc(C4(C(F)(F)F)CC4)cc3)cc2[nH]1)c1cnccn1 | 57.2% (inactive)
CCCCCCCCCCN=C(N)N=C(N)N | 63.3% (inactive)
CC(C)NC(=O)N1C(=O)CCC1NNC(=O)c1ccc([N+](=O)[O-])cc1 (stereo not drawn) | 98.4% (inactive)
N#Cc1cc(-c2nc3ccccc3s2)c(=O)n(NS(=O)(=O)c2ccc(Cl)cc2)c1N | 111% (inactive)

SMILES | growth
O=C1c2ccccc2-c2c1c1c(NCCCO)nc3ccccc3c1n2Cc1ccccc1 | -3.55% (active)
COC(=O)N[C@H]1CCc2cc(OC)c(OC)c(OC)c2-c2ccc(SC)c(=O)cc21 | 56.9% (inactive)
COc1nccnn1 | 102% (inactive)
Cc1ccc(C(=O)Nc2ccccc2C(=O)N/N=C(\c2ccccc2)c2ccccn2)cc1 | 32.4% (inactive)
CCCCN(CCCC)CCc1c(C)cc(C)c(CCN(CCCC)CCCC)c1O | 23.2% (inactive)
Nc1cc(N)c2cccnc2c1O | 73.6% (inactive)
CN1CCCC1=Nc1ccccc1 | 96.6% (inactive)
COc1ccc(CNC(=O)COc2ccc(/C=N/Nc3nc4ccccc4s3)cc2)cc1 | 35.2% (inactive)
O=C1OC(=O)C2C1CC=CC2c1ccccc1 (stereo not drawn) | 91.8% (inactive)
COc1ccc(CC(C)=C(c2ccc(OCCN(C)C)cc2)c2ccc(OCCN(C)C)cc2)cc1 | 71.5% (inactive)
O=C(N=Nc1c(O)[nH]c2ccc(F)cc12)c1cc2ccccc2[nH]1 | 110% (inactive)
O=S(=O)(NCCNc1nccc(-c2c(-c3cccc(F)c3)nc3occn23)n1)c1cccc2ccccc12 | 73% (inactive)
O=S(=O)(c1ccc(N/N=C\c2ccccc2)cc1)c1ccc(N/N=C/c2ccccc2)cc1 | 75.6% (inactive)
CCOc1ccc(/C=N/Nc2cc(C)nc3ccc(Cl)cc23)cc1 | 28.2% (inactive)
CC(C)Cc1ccc(C(C)C(=O)NCc2c[nH]c3ccc(Cl)cc23)cc1 (stereo not drawn) | 94.6% (inactive)
COc1ccccc1OCC(=O)N1CCCCCC1 | 101% (inactive)
Nc1nc(SN=Nc2ccc(S(N)(=O)=O)cc2)c2[nH]cnc2n1 | 15.6% (inactive)
COc1ccc(C2CC(n3nnnc3-c3ccccc3)=NN2)cc1 (stereo not drawn) | 94.6% (inactive)
CC(c1ccccc1)n1ccnc1CO (stereo not drawn) | 94.5% (inactive)
